From PubChem
C diff growth: C. difficile growth inhibitors, primary screen, HTS; hit rate 0.25% among 86,000; growth activity, negative = inhibition, % at 16 µg/mL (by protocol); Clostridium difficile clinical isolate growth, OD600, 24 h; hits give low values;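 active = mean growth activity at or below -80% and every replicate also at or below -80%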;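 note: 0% = DMSO wells and -100% = levofloxacin 16 µg/mL wells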
Tcruzi prolif: T. cruzi intracellular proliferation inhibitors, primary screen, cell-based, beta-gal Tulahuen parasites, NIH3T3 host, luminescence; T. cruzi beta-gal in NIH3T3, GalScreen luminescence, 90 h; inhibition, % at 8.34 µM; hit rate 5.9% among 77,000; AID 624255, 2012;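 active = mean inhibition above about 93%, with at least 55% of replicates each passing it, limit read from the data, passing the limit was not always enough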
Pf Dd2 inh: P. falciparum Dd2 growth inhibitors, primary screen, SYBR Green fluorescence, single dose replicates | activity change, % at 10 µM | hit rate 2.3% among 94,000 | 72 h; hits give low values; in the data active = activity change below about -80%
* hit, by the source's call; . = no result shown; ! = not active in a repeat. Sampled rows, rich in hits. Any-hit rate of the full collection: about 6.7%.

SMILES | C diff growth | Tcruzi prolif | Pf Dd2 inh
C[C@H](CO)N1C[C@H](C)[C@@H](CN(C)C(=O)C2CCOCC2)Oc2ncc(C3=CCCCC3)cc2C1=O | -5.6 | 45.4 | 3.3
Cc1ccc(S(=O)(=O)Nc2ccc3c(c2)C(=O)N([C@@H](C)CO)C[C@H](C)[C@H](CN(C)S(=O)(=O)c2cn(C)cn2)O3)cc1 | 2.8 | 7.6 | -40.5
O=C(C[C@@H]1C[C@H]2c3cc(NC(=O)NC4CCCC4)ccc3O[C@H]2[C@@H](CO)O1)NCc1ccccn1 | 1.4 | . | 37.4
Cc1noc(C)c1NC(=O)Nc1ccc2c(c1)C(=O)N([C@@H](C)CO)C[C@H](C)[C@@H](CN(C)Cc1ccc(Cl)c(Cl)c1)OCCCC[C@@H](C)O2 | 6.1 | 108.8 | -85.3*
COc1ccc(S(=O)(=O)Nc2ccc3c(c2)C(=O)N([C@H](C)CO)C[C@@H](C)[C@@H](CN(C)C(=O)NC2CCCCC2)OCCCC[C@@H](C)O3)cc1 | 3.7 | 76.2 | -86.4*
CCS(=O)(=O)NCC[C@@H]1CC[C@@H](NC(=O)C2CC2)[C@@H](CO)O1 | -1.0 | . | 37.1
C[C@H]1CN([C@@H](C)CO)C(=O)c2cc(C#CCC3CCCC3)cnc2O[C@@H]1CN(C)C(=O)CN(C)C | -0.5 | . | -55.5
COc1ccc(CN(C)C[C@H]2OCCCC[C@@H](C)Oc3ccc(NS(=O)(=O)c4ccc(OC)cc4)cc3C(=O)N([C@H](C)CO)C[C@H]2C)cc1 | -6.2 | . | -87.0*
CCCN(C)C[C@H]1OCCCC[C@H](C)Oc2ccc(NS(=O)(=O)c3c(C)noc3C)cc2C(=O)N([C@@H](C)CO)C[C@@H]1C | -2.7 | 72.3 | -88.9*
C[C@@H]1CN([C@@H](C)CO)C(=O)c2cccc(NS(=O)(=O)c3ccc(Cl)cc3)c2O[C@@H]1CN(C)Cc1ccc(C(F)(F)F)cc1 | -0.4 | 32.6 | -13.7
COc1ccc2c3c(n(C)c2c1)[C@@H](CO)N(Cc1ccc2c(c1)OCO2)CC31CCN(C(=O)C2CC2)CC1 | 0.1 | . | -75.1
COc1ccc(NC(=O)N(C)C[C@H]2Oc3c(NC(=O)Nc4ccccc4)cccc3C(=O)N([C@@H](C)CO)C[C@H]2C)cc1 | -9.4 | -16.1 | -89.0*
CN(C)CC#Cc1ccc([C@H]2[C@@H](CO)N3CCCCN(C(=O)CN(C)C)C[C@@H]23)cc1 | 1.9 | -4.8 | -0.5
CO[C@H](CN(C)S(=O)(=O)c1ccc(F)cc1)[C@H](C)CN(Cc1ccccc1Cl)[C@H](C)CO | . | 52.8 | -44.9
Cc1ccccc1S(=O)(=O)N1C[C@@H]2N[C@H](C1)C2c1ccc(-c2ccc(C#N)cc2)cc1 (stereo partly specified) | 8.4 | . | -83.8*!
COc1ccc2c3c([nH]c2c1)[C@H](CO)N(C(=O)c1ccncc1)CC31CCN(C(=O)CC2CC2)CC1 | 0.7 | . | -7.6
COc1ccc(NC(=O)N(C)C[C@H]2OCCCC[C@@H](C)Oc3ccc(NC(=O)Cc4ccccc4)cc3C(=O)N([C@@H](C)CO)C[C@@H]2C)cc1 | -3.1 | 21.9 | -44.4
C[C@@H]1CN([C@H](C)CO)S(=O)(=O)c2ccc(C#CC3CCCC3)cc2O[C@H]1CN(C)Cc1cncnc1 | . | . | -27.2
O=C(C[C@@H]1CC[C@@H]2[C@H](COC[C@H](O)CN2C(=O)Nc2ccc(C(F)(F)F)cc2)O1)NC1Cc2ccccc2C1 | 21.5 | 77.8 | 1.6
COc1ccc(NC(=O)Nc2ccc3c(c2)CC(=O)N([C@@H](C)CO)C[C@@H](C)[C@@H](CN(C)CC2CC2)O3)cc1 | -2.4 | 29.0 | -82.6*
COc1ccc(S(=O)(=O)Nc2ccc3c(c2)CC(=O)N([C@@H](C)CO)C[C@H](C)[C@H](CN(C)S(=O)(=O)c2ccc(C)cc2)O3)cc1 | 9.8 | -7.3 | -86.2*
C[C@H]1CCCCO[C@H](CN(C)C)[C@@H](C)CN([C@@H](C)CO)C(=O)c2cc(NS(=O)(=O)c3cn(C)cn3)ccc2O1 | 7.5 | 41.1 | 8.1
COc1ccccc1NC(=O)N1C[C@H]2[C@@H](c3ccccc31)[C@@H](CO)N2C(=O)c1ccccc1 | -3.7 | 14.6 | 5.9
COc1ccc(C#Cc2ccc3c(c2)O[C@H](CN(C)S(=O)(=O)c2ccccc2F)[C@@H](C)CN([C@H](C)CO)S3(=O)=O)cc1 | 2.9 | . | -87.2*
C[C@@H]1CN([C@H](C)CO)C(=O)Cc2cc(NC(=O)Nc3ccc(F)cc3)ccc2O[C@H]1CN(C)CC1CC1 | -0.3 | -4.2 | 10.4
SMILES | C diff growth | Tcruzi prolif | Pf Dd2 inh
O=S(=O)(c1cccs1)N1CCCCN2[C@H](C1)[C@H](c1ccc(C3=CCCC3)cc1)[C@@H]2CO | -0.8 | 76.3 | 15.1
COc1ccc(CN(C)C[C@@H]2OCCCC[C@@H](C)Oc3ccc(NC(=O)Nc4cccc5ccccc45)cc3C(=O)N([C@H](C)CO)C[C@@H]2C)cc1 | -11.8 | 112.8 | 22.4
CCC(=O)N1CC[C@@H]2[C@H]1c1cc(C#Cc3ccc(F)cc3)ccc1N[C@@H]2CO | -15.5 | 50.9 | -20.5
CO[C@H]1CN(C)C(=O)c2cc(NC(=O)Nc3ccc(Cl)c(Cl)c3)ccc2OC[C@H](C)NC[C@H]1C | -98.9* | -43.0 | -84.3*
C[C@@H]1CN([C@@H](C)CO)C(=O)Cc2cc(NS(=O)(=O)c3ccc(Cl)cc3)ccc2O[C@H]1CN(C)S(=O)(=O)c1ccc(Cl)cc1 | 16.8 | -53.0 | -85.4*
O=C(C[C@H]1CC[C@H](NC(=O)Nc2ccc(C(F)(F)F)cc2)[C@H](CO)O1)NCc1ccccn1 | -1.8 | 5.7 | -10.4
COc1ccccc1NC(=O)N[C@H]1C=C[C@@H](CC(=O)NCc2ccc(Cl)c(Cl)c2)O[C@@H]1CO | . | 21.5 | -1.4
C[C@H](CO)N1C[C@H](C)[C@@H](CN(C)C(=O)Nc2cccc3ccccc23)Oc2ccc(NC(=O)Nc3cccc4ccccc34)cc2CC1=O | 1.4 | . | -89.2*
COc1ccc(NC(=O)Nc2ccc3c(c2)CC(=O)N([C@@H](C)CO)C[C@H](C)[C@@H](CN(C)C(=O)Nc2ccc(F)cc2)O3)cc1 | -4.4 | 40.8 | -85.5*
CCCN(C)C[C@H]1OCCCC[C@H](C)Oc2ccc(NS(=O)(=O)c3ccc(C)cc3)cc2C(=O)N([C@@H](C)CO)C[C@@H]1C | 3.9 | 33.5 | -89.6*
COc1ccc(S(=O)(=O)Nc2ccc3c(c2)C(=O)N([C@H](C)CO)C[C@@H](C)[C@H](CN(C)C(=O)Nc2cccc4ccccc24)OCCCC[C@@H](C)O3)cc1 | . | 86.9 | -32.3
C[C@@H]1CN([C@@H](C)CO)C(=O)c2cc(NC(=O)Cc3ccccc3)ccc2O[C@@H](C)CCCCO[C@H]1CN(C)S(=O)(=O)c1cccs1 | 8.3 | -27.6 | -31.2
C[C@H]1CCCCO[C@H](CN(C)Cc2ccc3c(c2)OCO3)[C@@H](C)CN([C@@H](C)CO)C(=O)c2cc(NC(=O)Nc3ccccc3)ccc2O1 | 10.8 | 80.8 | -74.7
C[C@@H]1CN([C@H](C)CO)S(=O)(=O)c2ccc(C#CC3CCCC3)cc2O[C@@H]1CN(C)S(C)(=O)=O | . | 110.4 | 34.6
C[C@@H]1CN([C@@H](C)CO)C(=O)c2cc(NS(=O)(=O)c3ccccc3)ccc2O[C@@H](C)CCCCO[C@@H]1CN(C)S(=O)(=O)c1ccc(Cl)cc1 | 4.0 | . | -85.1*
Cc1noc(C)c1NC(=O)Nc1ccc2c(c1)C(=O)N([C@@H](C)CO)C[C@H](C)[C@@H](CN(C)C(=O)Nc1ccccc1)OCCCC[C@H](C)O2 | 0.0 | 5.4 | -23.7
COc1ccc(S(=O)(=O)Nc2ccc3c(c2)C(=O)N([C@@H](C)CO)C[C@@H](C)[C@@H](CN(C)Cc2ccc4c(c2)OCO4)OCCCC[C@@H](C)O3)cc1 | -2.4 | 87.5 | -59.6
